Source: PubChem (National Center for Advancing Translational Sciences (NCATS))
D3 ag: agonists of human D3 dopamine receptor. 410,000 tested, 0.58% active. max activation, %. D3R DiscoveRx beta-arrestin cells, luminescence, 90 min. P35462; in the data active means max activation above about 30%; further: 0% is about no effect
Target sequence (P35462 whole entry, looked up): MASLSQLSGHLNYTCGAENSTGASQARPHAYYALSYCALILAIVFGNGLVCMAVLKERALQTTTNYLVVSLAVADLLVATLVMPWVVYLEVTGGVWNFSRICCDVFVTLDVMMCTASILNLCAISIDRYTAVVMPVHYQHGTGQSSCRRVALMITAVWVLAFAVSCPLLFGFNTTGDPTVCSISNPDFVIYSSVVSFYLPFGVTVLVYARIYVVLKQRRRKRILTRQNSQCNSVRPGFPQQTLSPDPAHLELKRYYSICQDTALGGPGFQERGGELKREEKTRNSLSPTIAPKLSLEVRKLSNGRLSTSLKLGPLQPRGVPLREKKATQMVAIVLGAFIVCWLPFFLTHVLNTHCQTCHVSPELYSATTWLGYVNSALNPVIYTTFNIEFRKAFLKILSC
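Agonist mode: compounds and dopamine controls were applied to plated cells for 90 min at 37 degrees C after an overnight attachment at 1500 cells/well. Luminescent read-out followed 30 - 60 minutes at room temperature with DiscoveRx detection reagent.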
ClpP mod: qHTS Assay for Activators of ClpP. ATP-dependent Clp protease proteolytic subunit (Bacillus subtilis (strain 168)), P80244. purified B. subtilis ClpP, FRET peptide cleavage, 20 min. Potency, µM (series often up to 57.5 µM), for the others: at the highest dose activity change, negative = active. 340,000 tested, 1.9% active. AID 651965, 2013; active means well fitted falling curve with a large enough effect; inconclusive means small, poorly fitted or top-dose-only effect; inactive means no such curve, though single readings can be large or run the other way; further: potency means the concentration at half of the fitted maximal effect; the source files actives as falling curves though it sought activators and does not explain the sign; nearly all actives have a fitted effect of over 65% in size
Target sequence (P80244 whole entry, looked up): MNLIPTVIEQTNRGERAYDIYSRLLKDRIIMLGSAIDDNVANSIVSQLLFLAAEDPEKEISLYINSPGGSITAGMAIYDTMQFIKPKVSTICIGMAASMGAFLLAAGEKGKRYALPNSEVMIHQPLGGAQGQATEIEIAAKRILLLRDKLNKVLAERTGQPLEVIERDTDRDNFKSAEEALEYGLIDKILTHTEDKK
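ClpP 10 microg/mL final, pH 8 Tris/KCl buffer with BSA, glycerol, Tween-20; compound pinned in; FRET-FV substrate; RT 20 min; Ex320/Em430; ΔFRET vs ADEP 5.8 microM, DMSO, no enzyme.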
DT40 TDP1 CPT: growth inhibition of DT40 Tdp1-/-;hTDP1 cells with camptothecin (screen for TDP1 inhibitors); Potency, µM (series often up to 46.2 µM), for the others: top-dose activity change, negative = growth inhibition, hits mostly inhibitors; AID 686979; 420,000 tested, 12% active; chicken DT40 Tdp1-/-;hTDP1 cells + 20 nM CPT, ATP luminescence, 48 h; further: potency means the concentration at half of the fitted maximal effect; on the % scale 0 is the no-effect control and ±100 the full control effect; nearly all actives have a fitted effect of over 55% in size
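Chicken DT40 Tdp1-/- cells stably complemented with human TDP1 were seeded at 400 cells/well in medium containing 20 nM camptothecin, exposed to pin-transferred compounds, and grown at 37 °C for at least 48 hr. Viability was read as ATP luminescence.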
IL1B secr inh: inhibitors of inflammasome signaling (IL-1 beta secretion) | 360,000 tested, 4.7% active | activity change, % at 57.5 µM | THP-1 LPS/ATP IL-1B secretion, AlphaLISA, 16 h; stronger effect = lower value; in the data active means activity change below about -50%; inconclusive means mostly about -30% to -49%; further: on the % scale 0 is the no-effect control and ±100 the full control effect
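THP-1 cells pretreated 1 hr with compounds (up to 57.5 uM final), then stimulated with LPS (250 ng/mL final) plus ATP (1.25 mM final); secreted IL-1B measured by AlphaLISA after 16 hr, decreased signal indicating inhibition.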
D3 antag: blocks the human D3 dopamine receptor; D3R cells, DiscoveRx beta-arrestin luminescence, antagonist mode; stronger effect = lower value; P35462; 360,000 tested, 2.5% active; max response, negative = inhibition, %; in the data active means max response below about -50%; inconclusive means no clear call, values can overlap the other calls; further: on the % scale 0 is the no-effect control and ±100 the full control effect
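Cells plated overnight at 1500 cells/well, then exposed to library compounds with dopamine controls for 90 minutes at 37 degrees C. DiscoveRx reagent added for 30–60 minutes at room temperature; luminescence read, quantitative HTS format.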
TDP1 cell noCPT: qHTS for Inhibitors of human tyrosyl-DNA phosphodiesterase 1 (TDP1): qHTS in cells in absence of CPT; Potency, µM (top dose mostly 46.2 µM), for inactives: at the highest dose activity change, negative = growth inhibition, actives largely listed as inhibitors; 420,000 tested, 15% active; DT40 Tdp1-/- hTDP1 cells, no CPT, ATP luminescence, 48 h; AID 686978, 2013; further: potency means the concentration at half of the fitted maximal effect; on the % scale 0 is the no-effect control and ±100 the full control effect; nearly all actives have a fitted effect of over 55% in size
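Compound effects on proliferation are scored in DT40 Tdp1-/-;hTDP1 cells in the absence of CPT. ATP levels (CellTiter-Glo luminescence) are recorded after a ≥48 hr, 37 °C incubation.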
Active calls of the source: *; ? = inconclusive; nt = no result given. Most compounds without a hit are left out; they make up all but 21% or so of the library. Unless noted, the call rests on the fitted dose curve; in most records, active means well fitted inhibition curve with a large enough effect; inconclusive means small, poorly fitted or top-dose-only effect; inactive means flat fitted curve, though single readings scatter.

SMILES	D3 ag	ClpP mod	DT40 TDP1 CPT	IL1B secr inh	D3 antag	TDP1 cell noCPT
Cc1cc2c(c(=O)n1CCN(C)C)C(c1ccncc1)C(C#N)=C(N)O2 (configuration not stated)	-3.3	2.51µM*	2.1%	21.0	-26.6	-8.1%
Cc1ccc(C)c(Cn2c(=O)n(-c3ccccc3)c(=O)c3c4c(sc32)CCCC4)c1	1.9	-2.0%	?	nt	nt	-6.0%
C[C@@H](CO)NC(=O)c1[nH]cnc1C(=O)Nc1ccc(CNC(=O)OC(C)(C)C)cc1	-0.6	0.6%	23.1µM*	-3.9	12.8	11.6µM*
Cc1cccc(Cc2c(C)nc3nc(SCc4cccc(F)c4)nn3c2C)c1	-18.2	?	20.6µM*	nt	nt	?
CCn1nc(NS(=O)(=O)c2ccccc2)c2cc3ccccc3nc21	-1.5	-2.2%	23.1µM*	42.0	-5.5	?
CN(c1ccc(OCC(=O)OCC(=O)Nc2ccc(F)cc2)cc1)S(=O)(=O)c1ccc(Cl)cc1	-1.9	0.2%	0.5%	25.9	2.9	-18.5%
Cc1c(Cl)cn2c(=O)cc(CN3CCN(c4ccccc4)CC3)nc2c1Cl	-6.3	nt	-20.3%	42.7	-13.0	?
COc1ccc(-n2ncc(C(=O)NCCN3CCOCC3)c2C2CCN(C(=O)OC(C)(C)C)CC2)cc1	0.7	-1.6%	-12.0%	nt	nt	-18.5%
CCOC(=O)CNc1c(-c2ccc(O)cc2)nc2ccccn12	-4.3	31.6µM*	-26.7%	-16.4	10.4	-27.4%
Cc1nn(C(=O)c2ccccc2)c(C)c1S(=O)(=O)N1CCCCCC1	-9.0	-2.6%	-12.9%	nt	nt	-23.5%
Cc1ccc(Cn2c(SCc3ccc(C(=O)O)cc3)nc3cccnc32)cc1	1.7	28.2µM*	-27.1%	nt	nt	-9.9%
C=C(C)c1ccc(C(C)(C)NC(=O)N2CCN(C)CC2)cc1	-4.9	-11.7%	16.4µM*	29.3	-13.9	20.6µM*
Cc1ccc(N/C=C/C(=O)c2sc(-c3ccccc3)nc2C)cc1	0.4	-2.0%	?	-5.5	1.0	23.1µM*
NS(=O)(=O)c1cccc(NC(=O)CN2CCN(Cc3ccc4c(c3)OCO4)CC2)c1	-2.7	-5.2%	5.2%	0.0	-18.7	-20.1%
COc1ccc(N2CCN(CCS(=O)(=O)c3cc(Cl)ccc3Cl)CC2)cc1	0.5	0.8%	?	-15.6	13.4	?
C[C@]12c3[nH]c4ccc(Cl)cc4c3CCN1C(=O)[C@@H](CC(=O)NCCC1=CCCCC1)C[C@@H]2C(=O)N1CCCCC1	8.5	2.2%	-27.9%	-8.7	2.6	-21.6%
CC(C)c1ccc(NC(=O)c2ccc(=O)n(Cc3ccccc3)c2)cc1	-0.4	-4.3%	16.4µM*	nt	nt	20.6µM*
O=C(Cc1c(F)cccc1Cl)Nc1cc(S(=O)(=O)N2CCCCC2)ccc1N1CCOCC1	-10.2	nt	?	-15.6	-19.4	16.4µM*
COc1ccc(NC(=O)Cn2cc(S(=O)(=O)N3CCN(c4ccccc4F)CC3)c3ccccc3c2=O)cc1Cl	-15.0	-20.3%	4.0%	nt	nt	-1.3%
COc1ccc(-n2c(=O)[nH]c3cc(C(=O)NCCc4ccc(Cl)cc4)ccc3c2=O)cc1OC	2.1	?	23.1µM*	11.6	?	14.6µM*
COc1ccc(N2CC(C(=O)NC3CCSC3=O)CC2=O)cc1 (configuration not stated)	2.7	nt	-7.2%	21.1	4.3	-0.4%
COC(=O)Cn1cnc2c(nnn2-c2ccc(OC)cc2)c1=O	-8.5	-1.0%	?	0.0	0.3	-3.8%
O=C(NCCc1ccccc1)C(=O)NCC(c1cccnc1)N1CCN(c2ccc(F)cc2)CC1 (configuration not stated)	5.8	-3.2%	14.6µM*	nt	nt	10.3µM*
CCOC(=O)c1cnc2c(C)cccc2c1Nc1ccc(OC(C)C)cc1	-14.2	2.8%	?	nt	nt	23.1µM*
O=C(CCl)N(Cc1ccccc1)c1ccccc1	5.4	-0.4%	5.17µM*	-95.9*	-29.7	5.8µM*
SMILES	D3 ag	ClpP mod	DT40 TDP1 CPT	IL1B secr inh	D3 antag	TDP1 cell noCPT
CC(=O)Nc1ccc(OCC(O)CN2CCN(c3ccc(F)cc3)CC2)cc1 (configuration not stated)	5.1	0.1%	4.1%	-19.6	?	7.5%
CN(C)c1ccc(O)c2c1CC1CC3[C@@H](N(C)C)C(=O)C(C(N)=O)=C(O)[C@]3(O)C(=O)C1=C2O (some centres not stated)	3.9	-0.6%	8.2µM*	-8.2	-8.3	3.66µM*
COc1ccc(N(CC(=O)NCCSCc2ccco2)S(=O)(=O)c2ccccc2)cc1Cl	13.6	0.4%	14.6µM*	-2.9	30.7	20.6µM*
C/C(COc1ccccc1)=N\NC(=O)c1nnn(-c2nonc2N)c1CSc1ccccc1	1.0	-0.6%	-1.9%	15.2	9.2	-22.7%
Cc1ccc(OCc2nnc(SCC(=O)c3cccs3)n2-c2ccccc2)cc1C	0.3	-1.9%	?	-17.4	-52.5*	?
NC(=O)NC(CC(=O)NCCCc1ccccc1)c1ccc(Cl)cc1 (configuration not stated)	-24.2	-1.2%	-5.9%	-12.2	-54.9*	14.8%
O=C(c1cccc(Cl)c1)N1CCC(C(=O)N2CCN(Cc3ccccc3)CC2)CC1	-12.3	28.2µM*	?	1.6	-16.5	?
CC1Nc2ncnc(N3CCOCC3)c2N(Cc2ccccc2)C1=O (configuration not stated)	8.1	0.1%	-18.3%	28.6	2.1	-12.4%
Cc1cc2c(cc1C)NC(CC(=O)NCc1ccccc1)C(=O)N2 (configuration not stated)	-7.5	?	?	0.6	-0.7	-23.1%
COc1ccc(CC(=O)N2CC(=O)Nc3ccc(F)cc3C2c2ccccc2)cc1 (configuration not stated)	-6.4	-3.4%	?	nt	nt	?
CC(=O)N1c2ccc(S(=O)(=O)N3CCC(C(=O)Nc4cccc(C)n4)CC3)cc2CC1C (configuration not stated)	-7.5	-3.3%	?	7.1	21.5	?
O=C(CCc1ccccc1)Nc1nnc(-c2ccc3c(c2)OCCO3)o1	-3.0	2.0%	-29.2%	9.1	16.0	-28.2%
Cc1ccccc1-c1nc(CS(=O)(=O)CC(=O)NCCCN2CC(C)CC(C)C2)c(C)o1 (configuration not stated)	-8.1	-5.8%	?	?	2.7	?
COc1ccc(/C=C2\SC(=Nc3ccccc3Cl)NC2=O)c(OC)c1	-0.7	2.3%	25.9µM*	-52.3*	-11.6	14.6µM*
CCOC(=O)C1CCCN(CC(=O)Nc2c(C(=O)OC)[nH]c3ccc(Br)cc23)C1 (configuration not stated)	-15.3	-7.1%	16.4µM*	23.9	-51.4*	20.6µM*
